NPC1 prom act: activators of NPC1 promoter; AID 485313; Huh7 NPC1 promoter luciferase reporter, 24 h; Potency, µM (highest dose often 9.22 µM), without a hit: at the highest dose activation, hits mostly activators; 2.4% of 320,000 active; further: % of control where 0% means no effect; nearly all actives have a fitted effect of over 60% in size
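Huh7 reporter cells (NPC1 promoter driving luciferase) are dosed with compound for 24 h at 37 °C, 5% CO2; luciferase detection reagent is then added and luminescence measured after 10 min at ambient temperature.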
Rab9 prom act: activators of Rab9 promoter | 2.8% of 320,000 active | Huh7 Rab9 promoter-luciferase reporter, luminescence, 24 h | Potency, µM (series often up to 9.22 µM), inactives show top-dose activation, negative = inhibition, actives largely listed as activators; further: % of control where 0% means no effect; nearly all actives have a fitted effect of over 60% in size
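Quantitative HTS format; Huh7 Rab9-luciferase reporter cells (1500/well) receive compound 2 h post-plating, incubate 24 h at 37 °C, then get luciferase reagent for 10 min before luminescence reading.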
ELG1 DNA repair: blocks ELG1-dependent DNA repair in HEK293T cells; HEK293T ELG1-luciferase reporter, luminescence, 16 h; DNA damage induced by 5-fluorouridine; Potency, µM (doses to about 46.1 µM), for inactives: top-dose activity change, negative = inhibition, actives largely listed as inhibitors; 2.3% of 330,000 active; AID 504467; further: on the % scale 0 is the no-effect control and ±100 the full control effect; nearly all actives have a fitted effect of over 55% in size
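Step one: seed 2,000 cells per well. Step two: pin-transfer compound or DMSO alongside 5-fluorouridine. Step three: incubate 16 hr, 37 °C, 5% CO2. Step four: add ONE-Glo, wait 30 min, read luminescence.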
SMN2 splice up: increases expression of the SMN2 splice variant | AID 1458 | HEK293 SMN2-luciferase splicing reporter, luminescence, 30-36 h | Potency, µM (doses to about 46.1 µM), without a hit: at the top dose activity change, positive = activation, actives largely listed as activators | 2.8% of 210,000 active; further: % of control where 0% means no effect; nearly all actives have a fitted effect of over 55% in size
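HEK293 cells carry an SMN2 minigene-luciferase reporter in which exon 7 inclusion puts luciferase in frame. Cells were seeded at 2000 cells/well, attached for 10-12 hours, then exposed to compounds for 30-36 hours at 37C before ONE-Glo luminescence.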
FLuc counter: inhibits or activates purified firefly luciferase, miR-21 counter-screen | P08659 | purified FLuc, Km substrates, luminescence inhibition | Potency, µM (top dose mostly 57.5 µM), inactives show at the highest dose activity change, negative = inhibition, actives largely listed as inhibitors | 6.9% of 360,000 active | AID 588342;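 further: plate controls were vehicle for no effect and reference inhibitor for full effect; nearly all actives have a fitted effect of over 55% in size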
Target sequence (P08659 whole entry, looked up): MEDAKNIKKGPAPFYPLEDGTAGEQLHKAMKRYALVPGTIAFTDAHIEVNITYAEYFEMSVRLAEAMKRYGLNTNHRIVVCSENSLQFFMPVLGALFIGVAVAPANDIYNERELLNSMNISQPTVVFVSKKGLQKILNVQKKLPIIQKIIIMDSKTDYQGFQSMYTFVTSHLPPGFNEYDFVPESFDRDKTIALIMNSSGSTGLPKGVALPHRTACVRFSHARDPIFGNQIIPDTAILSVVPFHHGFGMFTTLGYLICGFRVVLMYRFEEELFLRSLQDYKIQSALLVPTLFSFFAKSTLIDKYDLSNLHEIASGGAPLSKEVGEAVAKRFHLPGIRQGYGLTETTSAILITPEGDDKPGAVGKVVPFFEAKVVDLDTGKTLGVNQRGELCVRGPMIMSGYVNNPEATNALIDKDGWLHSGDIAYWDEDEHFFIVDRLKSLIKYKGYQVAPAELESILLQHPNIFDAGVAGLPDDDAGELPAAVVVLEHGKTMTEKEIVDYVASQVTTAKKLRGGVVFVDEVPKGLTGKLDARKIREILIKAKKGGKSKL
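Purified P. pyralis luciferase (10nM final) with 10uM D-luciferin and 10uM ATP (Km levels) in 50mM Tris acetate pH 7.5, 10mM Mg acetate, 0.01% Tween-20, 0.05% BSA; qHTS 6-point titration, ~60 µM downward; luminescence read.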
ELG1 genotoxic: genotoxicity induction in ELG1-luciferase HEK293T cells; HEK293T ELG1-luciferase reporter, luminescence, 16 h; Potency, µM (titrated, usually from 46 µM), for the others: top-dose activity change, positive = activation, usual class: activators; 1.3% of 330,000 active; further: % of control where 0% means no effect; nearly all actives have a fitted effect of over 60% in size
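DMSO vehicle served as control against compound-treated ELG1-luciferase HEK293T cells; exposure lasted 16 hr at 37 °C and 5% CO2, followed by ONE-Glo luminescence detection after 30 min.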
An asterisk follows results filed as active; ? = inconclusive; nt = no result shown; [ ] = remark or other dose. This is a sample that favours compounds with a hit; in the whole collection about 9.2% have one here. The call rests on the fitted dose curve; in most records, active means well fitted curve in the direction sought with a large enough effect; inconclusive means small, poorly fitted or top-dose-only effect, or another doubt; inactive means no such curve, though single readings can be large; an effect the other way counts as inactive or inconclusive. Potency means the concentration at half of the fitted maximal effect.

SMILES	NPC1 prom act	Rab9 prom act	ELG1 DNA repair	SMN2 splice up	FLuc counter	ELG1 genotoxic
Cc1ccccc1C(=O)c1c[nH]c(C(=O)NCCc2ccccn2)c1	-5%	0%	-7%	-11%	0%	0%
CCOc1cc(C2NC(=O)c3c(sc4c3CCN(C)C4)N2)ccc1OC(=O)c1ccccc1Cl (centres undefined)	nt	nt	nt	9%	4%	nt
CCn1nnc2cc(C(=O)Nc3cccc(Cl)c3C)ccc21	nt	nt	nt	nt	4%	nt
CCCCn1c(N)c(N(CC(C)C)C(=O)c2c(CC)noc2C)c(=O)[nH]c1=O	0%	-1%	4%	nt	0%	-3%
O=C(CCNc1ccc(F)cc1)c1ccco1	-5%	25%	?	66%	2%[2.3 µM]	12%
CN1CCSc2ccc(C(=O)NCc3ccccc3F)cc21	29%	?	0%	nt	?	-2%
O=C1CSC(c2cn(-c3ccccc3)nc2-c2ccccc2)N1Cc1ccco1 (centres undefined)	-2%	28%	18µM*	-13%	5%	-7%
COc1cccc(CNC(=O)C2CCN(S(=O)(=O)c3cn(C)cn3)CC2)c1	nt	nt	nt	nt	-5%	nt
CCC(=O)c1ccc(N2CCCCCC2)c(F)c1	28%	22%	?	10%	21µM*	?
O=C(O)c1cc(N/N=C/c2c(O)ccc3ccccc23)ccc1Cl	1.6µM*	1.4µM*	?	nt	2.4µM*	15µM*
Clc1ccc(-c2nnc(N3CCCC3)nn2)cc1	?	0.32µM*	?	6.3µM*	1.2µM*	?
Nc1nc(N)c(N=O)c(OCC2CCCCC2)n1	0%[46.1 µM]	-15%[46.1 µM]	?	nt	?	18µM*
CC(C)c1ccc(NC(=O)Cc2ccc(NC3=NC4CS(=O)(=O)CC4S3)cc2)cc1 (centres undefined)	2%	19%	?	nt	21µM*	13%
Cc1cccc(/C(N)=N/OC(=O)CCC2CCCCC2)c1	14%	10%	?	21%	6µM*	?
COC(=O)CN1C(=O)S/C(=C/c2cc(C)n(C)c2C)C1=O	4µM*	3.5µM*	?	27%	9.5µM*	?
O=C(Nc1cccc(F)c1)c1ccc2c(c1)OCO2	2.8µM*	1.6µM*	?	6.3µM*	11µM*	5.2µM*
CCOC(=O)Nc1cccc(NC(=O)c2ccccc2F)c1	-4%	-7%	-11%	-11%	?	-1%
Cc1ccc(O)c(NC(=O)c2cccc(S(=O)(=O)N3CCCCC3)c2)c1	0%	-2%	-20%	4.5µM*	-9%	-1%
Cc1cccc(CCNC(=O)c2ccc3c(c2)nc2n3CCCCC2)c1	nt	nt	nt	nt	4.8µM*	nt
CC(Sc1nnc(-c2cccnc2)n1-c1ccccc1F)C(=O)N1CCCc2ccccc21 (centres undefined)	-5%	1%	-22%	5%	5%	-7%
Cc1ccccc1N(CC(=O)N1CCCCCC1)S(C)(=O)=O	-3%	-3%	-3%	nt	3%	1%
CN(CC(=O)N1CCN(Cc2ccccc2)CC1)C(=O)Cc1ccc(Cl)c(Cl)c1	nt	nt	?	nt	nt	-5%
CCCCN(C)CCNC(=O)c1ccc2c(=O)n(CCc3ccccc3)c(=O)[nH]c2c1	nt	nt	nt	-35%	1%	nt
Cc1c(CC(=O)O)c(=O)oc2cc(OCc3ccc(Cl)cc3)ccc12	12%	15%	?	nt	8.5µM*	6%
COCc1nnc(NC(=O)c2cc3ccccc3o2)s1	?	?	?	nt	19µM*	?
SMILES	NPC1 prom act	Rab9 prom act	ELG1 DNA repair	SMN2 splice up	FLuc counter	ELG1 genotoxic
CCc1ccc2oc(C(=O)NCc3ccc(S(N)(=O)=O)cc3)c(C)c2c1	14%	21%	11%	-7%	4%	?
COC(=O)c1c(C)n(-c2ccc(OC)cc2)c2ccc(O)cc12	-1%	-4%	?	4.5µM*	0%	-25%
CCc1ccc(OC(=O)c2cncc(Br)c2)cc1	0%	-7%[1.84 µM]	-3%	nt	6µM*	1%
O=C1Nc2cccnc2N(C(=O)CCl)c2ccccc21	-23%	-32%	21µM*	nt	1%	-15%
CN(C)S(=O)(=O)c1cccc(NC(=O)C2CCN(S(=O)(=O)c3cccs3)CC2)c1	nt	nt	21µM*	nt	nt	-8%
CCOCCCNC(=O)c1cc(Nc2ccc(OC)cc2OC)nc2ccccc12	1%	0%	-29%	nt	?	-6%
CNC(=O)c1c(NC(=O)C2=COCCO2)sc2c1CCC(C)C2 (centres undefined)	-1%	20%	?	nt	2.7µM*	14%
Cc1cccc(C(=O)OCC(=O)Nc2c(C)n(C)n(-c3ccccc3)c2=O)c1	-5%	4%	10%	nt	6%	1%
O=C(COc1cccc2c1CCN(Cc1ccc(Br)cc1)C2=O)NCc1ccco1	-2%	1%	18µM*	-26%	-2%	-11%
CC(C)(C)c1cccc(Cn2nnc3ccccc32)c1O	3%	-3%	9%	nt	-13%	-3%
Cc1cc(C)c(Cn2c(=O)n(Cc3ccccc3)c(=O)c3c(C)c(C)sc32)c(C)c1	nt	nt	nt	-4%	0%	nt
CCCOc1ccc(C(=O)N2CCCc3ccccc32)cc1	7%	0%	2%	8%	-5%	30%
N#C/C(=C\c1ccc(-c2nc3ccccc3s2)o1)C(N)=O	3.2µM*	?	?	nt	2.7µM*	18%
COc1ccc(/C=N/n2c(N)nc3ccccc32)cc1OC	?	26%	?	29%	5.4µM*	17%
CN(Cc1c(F)cccc1Cl)C(=O)CNC(=O)c1cccs1	4µM*	?	?	nt	?	?
Cc1ccc2nc(-c3ccc(O)cc3)oc2c1	2.5µM*	?	?	nt	0.95µM*	?
CC(=O)c1cc(C(=O)N2CCCC(CCC(=O)N(C)CCc3ccccn3)C2)cs1 (centres undefined)	-1%	-1%	1%	nt	0%	1%
CCOC(=O)C1=C(C)NC(SCC(=O)Nc2nc(C)cs2)=C(C#N)C1c1cccs1 (centres undefined)	4%	11%	21µM*	-28%	-6%	-2%
COc1cc(/C(C#N)=C/c2ccccc2)c([N+](=O)[O-])cc1OC	-3%	2%	?	-7%	?	-3%
Cc1ccc(CNC(=O)CCc2nc3ccccc3c(=O)[nH]2)cc1	2%	0%	-11%	-18%	-1%	-1%
